# Data taken from ChEMBL document CHEMBL1157539, “Thousands of chemical starting points for antimalarial lead identification” (Nature, 2010).
# How the values were obtained:
# Type in all cases: functional
# Plasmodium falciparum [1] = test: GSK_TCMDC: Inhibition of Plasmodium falciparum 3D7 in whole red blood cells, using parasite LDH activity as an index of growth. Test compounds present at 2uM
# Plasmodium falciparum [2] = test: GSK_TCMDC: Inhibition of Plasmodium falciparum Dd2 in whole red blood cells, using parasite LDH activity as an index of growth. Test compounds present at 2uM
# HepG2 = test: GSK_TCMDC: Percent inhibition of human HepG2 cell line. Test compounds present at 10uM.
Structure (SMILES),Inhibition (Plasmodium falciparum [1]),Inhibition (Plasmodium falciparum [2]),Inhibition (HepG2)
CC(C)CNC(=O)c1cncc(-c2ccc(CNCCCc3ccccc3)cc2)c1.O=C(O)C(F)(F)F,100%,73%,28%
Cc1cccc(CN2CCC(C(=O)Nc3ccc(-c4nc5ccccc5[nH]4)cc3)CC2)n1,96%,3%,0%
Cc1ccc(NCC(=O)Nc2ccc(F)c(Cl)c2)cc1S(=O)(=O)N1CCOCC1,98%,97%,2%
